Outcome and AC50 data for three compounds are collected here from PubChem BioAssay (EPA / NIEHS).

A short description of assay [1]: APR_HepG2_NuclearSize_72hr: Apredica 72-hour HepG2 Assay for Nuclear Size (AID 2282925). The note with it: high-content imaging, actives raise or lower the signal. Put shortly: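 Compounds (0.39–200 uM, final DMSO 0.5%) were applied to HepG2 for 72 hr. Cells were then formaldehyde-fixed, permeabilized and labelled with Hoechst 33342. Nuclear diameter was quantified from six images per well.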

The nature of assay [2]: ATG_CRE_CIS: Attagene CIS-FACTORIAL HepG2 Assay for human cAMP Responsive Element (CRE) binding protein 3 (AID 2282926). Particulars: HepG2 CRE cis-reporter, Attagene multiplexed mRNA; actives raise or lower the signal. Put shortly: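 Capillary electrophoresis of 6-FAM-labelled, HpaI-digested PCR products quantified reporter transcripts. These came from HepG2 transiently transfected with cis-element reporters and exposed to test chemicals for 24 hours, with DMSO defining baseline activity.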

In assay [3] the target is CCAAT/enhancer-binding protein beta (Homo sapiens) (UniProt P17676). The assay can be described thus: ATG_C_EBP_CIS: Attagene CIS-FACTORIAL HepG2 Assay for human CCAAT/Enhancer Binding Protein (C/EBP) beta (AID 2282927). Particulars: HepG2 Attagene cis-factorial transcription factor reporter; actives raise or lower the signal. Put shortly:
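Chemical-treated HepG2 cells (24 h) bearing cis-regulated reporter constructs were processed for total RNA, then reverse transcription, PCR amplification, fluorescent primer extension and fragment analysis; gain- and loss-of-signal were fitted against DMSO.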

A short description of assay [4]: ATG_CMV_CIS: Attagene CIS-FACTORIAL HepG2 Assay for human CMV (Internal Marker) (AID 2282928).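 Further: endpoint acts as a background internal control marker rather than a target.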 Particulars: HepG2 CMV promoter reporter, transcription factor profiling; actives raise or lower the signal. In outline:
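Readout: fluorescent reporter cDNA fragments separated by capillary electrophoresis after RT-PCR and HpaI cut. Cells: HepG2 carrying transfected cis-promoter reporter constructs, dosed 24 h. Endpoint serves as background internal-marker control, fit bidirectionally versus DMSO.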

The nature of assay [5]: ATG_DR4_LXR_CIS: Attagene CIS-FACTORIAL HepG2 Assay for human Liver X Receptor (LXR), DR4 submotif (AID 2282929). The note with it: HepG2 Attagene DR4 cis-reporter, mRNA transcription; actives raise or lower the signal. In outline: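 HepG2, transient MRTU transfection, cis-element (DR4) promoter; 24 h compound exposure; total RNA → oligo(dT) RT → PCR → 6-FAM primer extension → HpaI cut → CE. Gain/loss vs DMSO, bidirectional fit.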

Assay [6] concerns the target Aryl hydrocarbon receptor (Homo sapiens) (UniProt P35869). Description: ATG_Ahr_CIS: Attagene CIS-FACTORIAL HepG2 Assay for human Aryl Hydrocarbon Receptor (Ahr) (AID 2282930). The note with it: HepG2 AhR cis-factorial reporter transcription; actives raise or lower the signal. Put shortly:
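Following 24 h of chemical dosing, transfected HepG2 liver cells with cis-driven reporter units were lysed for RNA; reporter mRNA was quantified via RT-PCR and capillary electrophoresis, and responses fitted bidirectionally from DMSO.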

Assay [7] in a line: ATG_AP_2_CIS: Attagene CIS-FACTORIAL HepG2 Assay for human Activator Protein 2 (AP-2) (AID 2282932). Particulars: HepG2 AP-2 cis-reporter, Attagene transcription factor profiling; actives raise or lower the signal. In outline: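 Assay in transfected HepG2 with promoter-regulated reporters, 24 h incubation after dosing. Signal is reporter mRNA fluorescence (RT-PCR, capillary electrophoresis), analysed for both increases and decreases relative to DMSO controls.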

A short description of assay [8]: ATG_BRE_CIS: Attagene CIS-FACTORIAL HepG2 Assay for human Bone Morphogenetic Protein (BMP) Response Element (BRE) (AID 2282933). The note with it: HepG2 BMP response element reporter, Attagene transcription factor profiling; actives raise or lower the signal. In outline: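 Endogenous transcription factor activity read in transiently transfected HepG2 cells after 24 h chemical exposure. Bidirectional curve fitting against DMSO; readout is reporter transcript level by RT-PCR with capillary electrophoresis of labelled products.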

For assay [9], the target named is Retinoic acid receptor alpha (Homo sapiens) (UniProt P10276). Description: ATG_DR5_RAR_CIS: Attagene CIS-FACTORIAL HepG2 Assay for human Retinoic Acid Receptor Alpha (RARE), DR5 submotif (AID 2282934).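 On AC50: reporter responds to endogenous RAR alpha beta and gamma in HepG2 not RARA alone.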 Particulars: HepG2 Attagene cis-factorial RARE DR5 reporter, mRNA; actives raise or lower the signal. In outline: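 Transfected HepG2 reporter cells are exposed to chemicals for 24 h. Then RNA is extracted and the DR5 element reporter transcript is measured by RT-PCR and capillary electrophoresis, with bidirectional curve fitting relative to DMSO.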
Chain of Retinoic acid receptor alpha (Homo sapiens) (P10276 whole entry, looked up): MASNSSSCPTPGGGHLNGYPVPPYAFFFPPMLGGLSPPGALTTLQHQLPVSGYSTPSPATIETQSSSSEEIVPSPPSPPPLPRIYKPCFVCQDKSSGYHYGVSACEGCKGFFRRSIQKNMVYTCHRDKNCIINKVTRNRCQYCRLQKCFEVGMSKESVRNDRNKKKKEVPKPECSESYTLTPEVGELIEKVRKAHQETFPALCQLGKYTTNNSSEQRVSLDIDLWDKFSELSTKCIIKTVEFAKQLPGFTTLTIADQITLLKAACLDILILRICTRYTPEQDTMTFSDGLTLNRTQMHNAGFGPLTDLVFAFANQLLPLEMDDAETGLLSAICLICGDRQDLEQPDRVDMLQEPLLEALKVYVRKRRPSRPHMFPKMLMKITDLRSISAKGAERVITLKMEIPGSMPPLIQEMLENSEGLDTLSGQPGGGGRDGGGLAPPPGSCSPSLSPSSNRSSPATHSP

The target in assay [10] is Transcription factor E2F1 (Homo sapiens) (UniProt Q01094). Description: ATG_E2F_CIS: Attagene CIS-FACTORIAL HepG2 Assay for human E2F Transcription Factor 1 (AID 2282935). Particulars: HepG2 Attagene cis-reporter, E2F reporter RNA transcripts; actives raise or lower the signal. In outline: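 In this cis-factorial format, endogenous factor activity drives transfected reporters in HepG2; transcripts collected at 24 h are quantified by fluorescence after RT-PCR and capillary separation.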
Chain of Transcription factor E2F1 (Homo sapiens) (Q01094 whole entry, looked up): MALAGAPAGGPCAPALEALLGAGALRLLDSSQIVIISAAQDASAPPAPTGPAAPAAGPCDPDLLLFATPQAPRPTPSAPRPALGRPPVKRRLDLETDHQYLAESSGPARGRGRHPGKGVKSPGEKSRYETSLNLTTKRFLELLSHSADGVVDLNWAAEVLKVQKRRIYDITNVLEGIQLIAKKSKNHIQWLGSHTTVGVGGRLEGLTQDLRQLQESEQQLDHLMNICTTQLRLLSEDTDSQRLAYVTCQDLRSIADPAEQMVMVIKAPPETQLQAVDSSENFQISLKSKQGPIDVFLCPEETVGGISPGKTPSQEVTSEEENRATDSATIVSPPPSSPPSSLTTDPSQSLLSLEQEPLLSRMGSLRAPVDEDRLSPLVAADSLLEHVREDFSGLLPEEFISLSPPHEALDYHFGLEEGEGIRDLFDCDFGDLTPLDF

Assay [11] in a line: ATG_E_Box_CIS: Attagene CIS-FACTORIAL HepG2 Assay for human Enhancer Box (E-box) (AID 2282936). The note with it: HepG2 E-box cis-reporter transcription, actives raise or lower the signal. Put shortly: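 Measured 24 h post-dosing in HepG2 cells transfected with multiple cis-regulated reporter units, signal being reporter mRNA induction detected by fluorescent RT-PCR with capillary electrophoresis; gain or loss fitted against DMSO.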

Assay [12] can be described thus: ATG_M_61_CIS: Attagene CIS-FACTORIAL HepG2 Assay for M61 Transcription Factor (Internal Marker) (AID 2282937). The note with it: HepG2 Attagene CIS-FACTORIAL M61 internal marker reporter; actives raise or lower the signal. Put shortly:
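Human liver HepG2, transient MRTU transfection (cis promoter elements), 24 h compound. Total RNA → oligo(dT) RT → PCR → FAM label → HpaI → CE. Internal background marker; bidirectional fitting, DMSO = baseline.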

Assay [13] is described as follows: ATG_EGR_CIS: Attagene CIS-FACTORIAL HepG2 Assay for human Early Growth Response 1 (EGR1) (AID 2282938). Particulars: HepG2 Attagene CIS-FACTORIAL EGR reporter mRNA; actives raise or lower the signal. In outline: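 Transient transfection of human HepG2 with multiple cis-regulated reporter units, chemical exposure 24 h, total RNA isolated. Reverse transcription, PCR, fluorescent labelling and capillary electrophoresis quantify reporter transcripts; activity fitted bidirectionally against DMSO.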

Assay [14] in a line: ATG_M_19_CIS: Attagene CIS-FACTORIAL HepG2 Assay for M19 Transcription Factor (Internal Marker) (AID 2282939). The note with it: HepG2 Attagene CIS-FACTORIAL M19 internal marker reporter; actives raise or lower the signal. Put shortly: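 Internal marker readout, fitted in both directions against DMSO, from HepG2 cells carrying transfected cis-element reporter constructs; RT-PCR and capillary electrophoresis of reporter mRNA after 24 h exposure.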

Assay [15] is described as follows: ATG_ERE_CIS: Attagene CIS-FACTORIAL HepG2 Assay for Estrogen Response Element (ERE) (AID 2282940). The note with it: HepG2 ERE cis-reporter, Attagene RNA transcript; actives raise or lower the signal. Put shortly: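 After 24 h compound treatment, RNA from transfected HepG2 cells was reverse-transcribed, reporter cDNA PCR-amplified, FAM-labelled, HpaI-cut and resolved by capillary electrophoresis. ERE-driven cis reporter transcripts reflect endogenous factors; gain or loss scored against DMSO.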

Assay [16] is described as follows: ATG_Ets_CIS: Attagene CIS-FACTORIAL HepG2 Assay for human Erythroblast Transformation Specific (ETS) (AID 2282941). The note with it: HepG2 ETS cis-reporter transcription, actives raise or lower the signal. In outline: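 RT-PCR/capillary electrophoresis fluorescence read-out of reporter mRNA; HepG2 transient multi-reporter transfection; 24 h compound exposure; gain or loss of signal fitted bidirectionally relative to DMSO.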

Assay [17] deals with Hepatocyte nuclear factor 3-beta (Homo sapiens) (UniProt Q9Y261). The assay can be described thus: ATG_FoxA2_CIS: Attagene CIS-FACTORIAL HepG2 Assay for human Forkhead box A2 (FOXA2) (AID 2282942). The note with it: HepG2 cis-reporter transcription factor activity, 24 h; actives raise or lower the signal. In outline: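 Transient MRTU transfection of HepG2 liver cells; 24 h treatment; total RNA → oligo(dT) RT → PCR → FAM primer extension → HpaI cut → CE. Bidirectional fit vs DMSO.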
Chain of Hepatocyte nuclear factor 3-beta (Homo sapiens) (Q9Y261 whole entry, looked up): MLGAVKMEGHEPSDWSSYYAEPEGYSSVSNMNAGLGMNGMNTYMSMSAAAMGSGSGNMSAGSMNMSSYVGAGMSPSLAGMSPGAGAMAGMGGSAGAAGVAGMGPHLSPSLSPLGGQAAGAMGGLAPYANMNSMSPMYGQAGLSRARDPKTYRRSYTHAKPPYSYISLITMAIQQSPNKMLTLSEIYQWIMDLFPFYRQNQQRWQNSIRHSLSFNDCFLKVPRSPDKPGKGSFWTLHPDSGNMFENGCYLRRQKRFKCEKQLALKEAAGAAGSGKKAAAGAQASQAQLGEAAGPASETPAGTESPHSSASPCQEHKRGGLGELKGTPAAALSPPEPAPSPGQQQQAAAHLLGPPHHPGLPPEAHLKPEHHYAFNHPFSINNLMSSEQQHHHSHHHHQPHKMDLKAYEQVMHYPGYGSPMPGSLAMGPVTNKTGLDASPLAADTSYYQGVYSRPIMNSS

Assay [18] is described as follows: ATG_GATA_CIS: Attagene CIS-FACTORIAL HepG2 Assay for human GATA Binding Protein (AID 2282944). The note with it: HepG2 GATA cis-element reporter, Attagene multiplex mRNA; actives raise or lower the signal. Put shortly: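 Reporter transcripts from a GATA cis-regulated unit, among multiplexed reporters in transfected HepG2 cells, were measured by RT-PCR with capillary electrophoresis after 24 h dosing. Induction or loss scored relative to DMSO.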

Assay [19] can be described thus: ATG_AP_1_CIS: Attagene CIS-FACTORIAL HepG2 Assay for human Activator Protein 1 (AP-1) (AID 2282931). Particulars: HepG2 Attagene cis-factorial AP-1 reporter mRNA; actives raise or lower the signal. In outline:
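Transient MRTU transfection of HepG2 → 24 h chemical treatment → RNA isolation, RT-PCR, 6-FAM labelling, HpaI digest → capillary electrophoresis. Fit: bidirectional, DMSO negative control.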

A short description of assay [20]: ATG_FoxO_CIS: Attagene CIS-FACTORIAL HepG2 Assay for human Forkhead box O (FoxO) (AID 2282943). Particulars: HepG2 Attagene cis-reporter, FoxO element, mRNA; actives raise or lower the signal. In outline:
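24 h chemical exposure, HepG2 with transient cis-MRTU transfection. RNA extraction, oligo(dT) RT, reporter-specific PCR, primer-extension labelling, HpaI digestion, CE fragment analysis; bidirectional fit, DMSO baseline.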

Molecules are shown by their SMILES. A structure can be active in one record and inactive in another. Activity calls are given as the source filed them. How the source made its calls: active means hit-call score of the fitted dose curve at least 0.9, where 1 is the maximum; inactive means score below 0.9.

Chain of CCAAT/enhancer-binding protein beta (Homo sapiens) (P17676 whole entry, looked up, the tested form may be a part): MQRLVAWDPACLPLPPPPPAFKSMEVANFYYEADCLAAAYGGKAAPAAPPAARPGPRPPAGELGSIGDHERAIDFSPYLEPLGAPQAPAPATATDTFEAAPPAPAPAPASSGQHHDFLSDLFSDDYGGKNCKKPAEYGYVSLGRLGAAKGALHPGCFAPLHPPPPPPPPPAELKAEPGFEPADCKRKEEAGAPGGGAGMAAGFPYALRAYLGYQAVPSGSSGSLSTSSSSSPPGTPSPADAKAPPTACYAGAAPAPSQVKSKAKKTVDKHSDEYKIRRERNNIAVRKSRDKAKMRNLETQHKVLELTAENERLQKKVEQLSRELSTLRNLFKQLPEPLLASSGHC
Chain of Aryl hydrocarbon receptor (Homo sapiens) (P35869 whole entry, looked up): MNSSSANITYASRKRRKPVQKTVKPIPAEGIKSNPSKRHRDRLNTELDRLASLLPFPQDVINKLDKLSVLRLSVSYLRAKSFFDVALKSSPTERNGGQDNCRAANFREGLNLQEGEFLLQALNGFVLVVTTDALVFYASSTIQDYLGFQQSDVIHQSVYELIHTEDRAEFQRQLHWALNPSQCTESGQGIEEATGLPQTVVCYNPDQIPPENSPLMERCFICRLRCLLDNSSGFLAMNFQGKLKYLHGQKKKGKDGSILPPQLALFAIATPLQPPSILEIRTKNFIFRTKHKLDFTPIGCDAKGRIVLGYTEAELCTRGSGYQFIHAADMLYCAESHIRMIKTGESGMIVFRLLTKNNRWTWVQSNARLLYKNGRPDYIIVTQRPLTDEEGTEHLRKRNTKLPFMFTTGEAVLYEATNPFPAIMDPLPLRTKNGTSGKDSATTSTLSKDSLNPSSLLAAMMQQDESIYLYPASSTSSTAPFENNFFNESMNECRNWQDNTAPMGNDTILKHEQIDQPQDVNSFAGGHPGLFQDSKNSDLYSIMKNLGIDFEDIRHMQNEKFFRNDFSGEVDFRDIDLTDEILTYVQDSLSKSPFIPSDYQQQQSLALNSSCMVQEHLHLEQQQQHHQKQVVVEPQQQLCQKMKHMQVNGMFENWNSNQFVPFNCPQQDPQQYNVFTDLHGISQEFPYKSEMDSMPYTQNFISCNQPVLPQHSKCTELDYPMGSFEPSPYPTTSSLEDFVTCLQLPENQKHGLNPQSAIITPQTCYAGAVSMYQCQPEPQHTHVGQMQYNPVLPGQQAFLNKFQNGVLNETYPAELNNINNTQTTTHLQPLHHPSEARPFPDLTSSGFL

`CCCCNC(=O)OCC#CI`: the call in assay [1], in assay [2], in assay [3], in [4], in assay [5] and in assay [6] was inactive. For the same compound, the outcome in [7], in assay [8], in [9], in assay [10], in assay [11] and in assay [12] was inactive. Further, the outcome in [13], in [14], in [15], in assay [16], in assay [17] and in [18] was inactive. The concentration at half-maximal activity (AC50) (in general, the concentration at which the activity in the assay is half-maximal) in assay [2] is 29.7 µM (active); in assay [3], 25.3 µM (active); in [4], 67.7 µM (active); in assay [5], 180 µM (active); in assay [7], 60.7 µM (active); in assay [8] it was 25.2 µM (active). Also, the concentration at half-maximal activity (AC50) in assay [9] is 26.7 µM (active); in assay [11] it was 145 µM (active); in assay [13] it was 33.4 µM (active); in assay [16], 48.7 µM (active); in assay [17], 173 µM (active); in assay [18] it was 49.2 µM (active).

As for `CCNc1nc(Cl)nc(NCC)n1`, the compound was called inactive in assay [1], in assay [2], in [3], in assay [4], in assay [5] and in assay [6]. For the same compound, the compound was called inactive in assay [19], in assay [7], in assay [8], in [9], in assay [10] and in [11]. In addition, the compound was called inactive in assay [12], in assay [13], in assay [14], in [15], in assay [16] and in assay [17]. For the same compound, the result in assay [20] and in assay [18] was inactive.

As to `CNC(=O)ON=CC(C)(C)SC`, the compound was classed as inactive in assay [1], in assay [2], in assay [3], in assay [4], in [5] and in assay [6]. The call in assay [19], in assay [7], in assay [8], in [9], in [10] and in [11] was inactive. Further, the outcome in assay [12], in assay [13], in assay [14], in assay [15], in assay [16] and in [17] was inactive. Also, the compound was classed as inactive in assay [18]. Besides, the AC50 in assay [10] is 149 µM (active).
